The values below come from PubChem BioAssay.

Results filed as inconclusive are left out. Activity calls are given as the source filed them. Unless noted, the limit is not given here; nearly all actives have AC50 up to about 26 µM.

The nature of assay [1]: viability loss in pontine glioma line – cell-based, SU-DIPG-XVII, MIPE5.0, CellTiter-Glo, qHTS, dose response (AID 1347060).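 As to AC50: cells exposed to compound for 48 hours before viability readout.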 The conditions noted are these: CellTiter-Glo ATP luminescence.
The nature of assay [2]: JHH-DIPG-1 glioma cell viability, MIPE5.0 library, CellTiter-Glo luminescence, qHTS (AID 1347067).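 Also: cells exposed to compound for 48 hours before readout.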 As to conditions: JHH-DIPG-1 glioma viability, CellTiter-Glo ATP luminescence.
Assay [3] can be described thus: viability loss in pontine glioma line – cell-based, SU-DIPG-XXV, MIPE5.0, CellTiter-Glo, qHTS, dose response (AID 1347065).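 Also: cells exposed to compound for 48 hours before ATP readout.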 As to conditions: CellTiter-Glo ATP luminescence.
A short description of assay [4]: growth inhibition of DIPG cells – cell-based, MIPE5.0 library, qHTS (AID 1347068; cut-off not given, nearly all actives have IC50 up to about 30 µM;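 as to IC50: cells exposed to compound for 48 hours before viability readout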). As to conditions: SU-DIPG-XXV viability.
Assay [5] is described as follows: P. berghei load reduction in hepatocytes – cell-based, HepG2, luciferase luminescence, HepG2 viability, primary screen (AID 624349; in the data active = parasite load remaining mostly below about 12%, no sharp cut-off; inactive = mostly above about 10%;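 also: 100% = mean of DMSO negative control wells on the same plate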). As to conditions: P. berghei liver stage in HepG2, luciferase luminescence, concentration not given here; parasite load remaining: stronger effect = lower value; viability: measured here: HepG2 viability without parasites.
A short description of assay [6]: viability loss with induced miR-34 in A549 – imaging, A549 dox-inducible miR-34, nuclei and caspase counts, primary screen (AID 1347080;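 active = compounds whose cell count with miR-34 switched on is under 0.7 times the count with it off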). The conditions noted are these: A549 miR-34 inducible, Hoechst nuclei count, 48 h.
Assay [7] in a line: MELAS cybrid and Rieske KO viability enhancers – cell-based, MELAS cybrids, Rieske KO mouse fibroblasts, CellTiter-Glo, primary screen (AID 1508586;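 active = mean z-score across replicates of 1.96 or higher in either the MELAS or the Rieske mutant cell line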;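 also: z relative to plate mean and SD of compound and empty wells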). The conditions noted are these: low glucose.
The nature of assay [8]: drug combination growth inhibition, ovarian cancer – cell-based, oncology-focused library, rucaparib conditional, profiling panel (AID 1508598;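 active = normalized viability below 100% at a tested concentration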). As to conditions: patient-derived ovarian cancer cells, CellTiter-Glo viability, 144 h, stronger effect = lower value.
Assay [9] in a line: growth inhibition of DIPG cells – cell-based, MIPE4.0 library, CellTiter-Glo luminescence, qHTS (AID 1347066; cut-off not given, nearly all actives have AC50 up to about 30 µM;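 also: cells exposed to compound for 48 hours before readout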). The conditions noted are these: SU-DIPG-VI viability, CellTiter-Glo ATP luminescence.
Assay [10] in a line: galactose survival enhancers in mitochondrial complex I cybrids – cell-based, galactose medium, ATP luminescence, primary screen (AID 1645843;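 active = z-score of at least 1.8 in each of two replicates, scored against plate mean and spread of sample wells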;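 also: positive z means more ATP and so rescue of galactose-driven cybrid death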). The conditions noted are these: complex I mutant cybrid cells, 72 h, stronger effect = higher value.
Where [11] appears, read: stronger effect = lower value, cell number ratio, induced over uninduced.
Where [12] appears, read: measured here: relative caspase fold change +Dox/-Dox.
Where [13] appears, read: measured here: total cells with miR-34 induction, stronger effect = lower value.
The mark [14] stands for this setting: measured here: total cells without miR-34 induction.
The mark [15] stands for this setting: MELAS cybrid survival, CellTiter-Glo 48 h, stronger effect = higher value.
Setting [16] is: Rieske KO mouse fibroblast survival, CellTiter-Glo 72 h.

On to `[O-][n+]1cccc(-c2nc3c(Cl)cccc3cc2[C@@H](Nc2ncnc3cccnc23)C(F)(F)F)c1`, for which the result in assay [1] and in [2] was inactive.
Turning to `C=CC(=O)N[C@H]1CN(c2nc(Nc3cn(C)nc3OC)c3ncn(C)c3n2)C[C@@H]1F`, the AC50 in assay [1] is 18.6 µM (active); in assay [3] it was 20.9 µM (active). The half-maximal inhibitory concentration (IC50) in assay [4] is 16.6 µM (active).
For `COc1cc2ncnc(Nc3ccc(O)c(Br)c3)c2cc1OC`, the parasite load remaining in assay [5] was 33.2% (inactive). Also, the viability in assay [5] is 98.7%. Further, the AC50 in [1] was 16.6 µM (active); in assay [3], 14.8 µM (active); in assay [2], 13.2 µM (active). For the same compound, the fold change is 0.645 (active) in [6] (setting [11]) and 0.931 in assay [6] (setting [12]). For the same compound, the cell count in [6] (setting [13]) was found to be 3410; in [6] (setting [14]) it was 5290. The results for the z-score in assay [7] (setting [15]) and in assay [7] (setting [16]) were -0.521 (inactive) and -0.0359, respectively.
For `CC(C)Oc1ccc(C(=O)N[C@H](CNC(=O)CN(C)C)Cc2ccc(-c3cn4cccc([C@H](C)O)c4n3)cc2)cc1Cl`, the AC50 in assay [1] is 0.0525 µM (active); in assay [3], 0.0295 µM (active). Moreover, the call in assay [2] was inactive. Also, the viability is 116% (inactive) in assay [8] (at 0.000305 µM, OCI-C5x cells, with rucaparib 10 µM, 100% = cells with rucaparib alone); 118% (inactive) in assay [8] (at 0.000305 µM, OCI-C5x cells, without rucaparib); 118% (inactive) in assay [8] (at 0.000305 µM, OCI-P5x cells, with rucaparib 20 µM, 100% = cells with rucaparib alone); 103% (inactive) in assay [8] (at 0.000305 µM, OCI-P5x cells, without rucaparib); 112% (inactive) in [8] (at 0.00122 µM, OCI-C5x cells, with rucaparib 10 µM, 100% = cells with rucaparib alone); 123% (inactive) in [8] (at 0.00122 µM, OCI-C5x cells, without rucaparib). Also, the viability is 107% (inactive) in assay [8] (at 0.00122 µM, OCI-P5x cells, with rucaparib 20 µM, 100% = cells with rucaparib alone); 107% (inactive) in [8] (at 0.00122 µM, OCI-P5x cells, without rucaparib); 117% (inactive) in assay [8] (at 0.00488 µM, OCI-C5x cells, with rucaparib 10 µM, 100% = cells with rucaparib alone); 115% (inactive) in assay [8] (at 0.00488 µM, OCI-C5x cells, without rucaparib); 107% (inactive) in [8] (at 0.00488 µM, OCI-P5x cells, with rucaparib 20 µM, 100% = cells with rucaparib alone); 101% (inactive) in assay [8] (at 0.00488 µM, OCI-P5x cells, without rucaparib). Also, the viability in assay [8] (at 0.0195 µM, OCI-C5x cells, with rucaparib 10 µM, 100% = cells with rucaparib alone) was 69.6% (active); in assay [8] (at 0.0195 µM, OCI-C5x cells, without rucaparib) it was 73.7% (active); in [8] (at 0.0195 µM, OCI-P5x cells, with rucaparib 20 µM, 100% = cells with rucaparib alone), 76.4% (active); in assay [8] (at 0.0195 µM, OCI-P5x cells, without rucaparib), 38.4% (active); in assay [8] (at 0.0781 µM, OCI-C5x cells, with rucaparib 10 µM, 100% = cells with rucaparib alone) it was 57.4% (active); in assay [8] (at 0.0781 µM, OCI-C5x cells, without rucaparib) it was 72.4% (active). Further, the viability in assay [8] (at 0.0781 µM, OCI-P5x cells, with rucaparib 20 µM, 100% = cells with rucaparib alone) is 66.4% (active); in [8] (at 0.0781 µM, OCI-P5x cells, without rucaparib), 30.8% (active); in assay [8] (at 0.313 µM, OCI-C5x cells, with rucaparib 10 µM, 100% = cells with rucaparib alone), 57.8% (active); in assay [8] (at 0.313 µM, OCI-C5x cells, without rucaparib) it was 65% (active); in assay [8] (at 0.313 µM, OCI-P5x cells, with rucaparib 20 µM, 100% = cells with rucaparib alone), 62.3% (active); in assay [8] (at 0.313 µM, OCI-P5x cells, without rucaparib) it was 28.3% (active). The viability in assay [8] (at 1.25 µM, OCI-C5x cells, with rucaparib 10 µM, 100% = cells with rucaparib alone) was 61.8% (active); in [8] (at 1.25 µM, OCI-C5x cells, without rucaparib), 72.8% (active); in assay [8] (at 1.25 µM, OCI-P5x cells, with rucaparib 20 µM, 100% = cells with rucaparib alone) it was 62.6% (active); in [8] (at 1.25 µM, OCI-P5x cells, without rucaparib), 26.8% (active); in assay [8] (at 5 µM, OCI-C5x cells, with rucaparib 10 µM, 100% = cells with rucaparib alone), 79.5% (active); in [8] (at 5 µM, OCI-C5x cells, without rucaparib), 89.6% (active). The viability is 63.4% (active) in [8] (at 5 µM, OCI-P5x cells, with rucaparib 20 µM, 100% = cells with rucaparib alone) and 25.3% (active) in [8] (at 5 µM, OCI-P5x cells, without rucaparib).
Consider `COCCN1CCN(Cc2ccc(-c3n[nH]c4c3C(=O)c3c(NC(=O)NN5CCOCC5)cccc3-4)cc2)CC1`, for which the half-maximal activity concentration (AC50) in assay [1] was 0.295 µM (active); in assay [3] it was 0.235 µM (active). In addition, in [4], the half-inhibitory concentration (IC50) was 0.263 µM (active).
Take `Cn1ncc(NC(=O)c2nc(-c3c(F)cccc3F)sc2N)c1N1CC[C@@H](N)[C@H](F)CC1`: the outcome in [1] and in [2] was inactive.
For `O=C(/C=C/N1C[C@H]2C[C@@H]1CN2c1ccccn1)c1ccccc1O`, the outcome in [1] and in assay [2] was inactive.
Turning to `COC(=O)[C@H]1[C@@H](O)[C@@]2(O)c3c(OC)cc(O[C@@H]4O[C@@H]([C@@H](O)CO)CO[C@H]4OC)cc3O[C@@]2(c2ccc(OC)cc2)[C@@H]1c1ccccc1`, the AC50 was 8.33 µM (active) in assay [1] and 5.25 µM (active) in assay [3]. Besides, the compound was classed as inactive in assay [4].
Take `NC(=O)C1=C(O)[C@@]2(O)C(=O)C3=C(O)c4c(O)cccc4C[C@H]3C[C@H]2CC1=O`: the results for the AC50 in [1] and in assay [2] were 18.6 µM (active) and 14.8 µM (active), respectively. The result in [4] was inactive.
Regarding `CO[C@@H]1[C@H](N(C)C(=O)c2ccccc2)C[C@H]2O[C@]1(C)n1c3ccccc3c3c4c(c5c6ccccc6n2c5c31)C(=O)NC4`, in [1], the AC50 is 1.66 µM (active). For the same compound, the call in assay [9] was inactive.
Turning to `NC(=O)[C@@H](CCC(F)(F)F)N(Cc1ccc(-c2ncon2)cc1F)S(=O)(=O)c1ccc(Cl)cc1`, the compound was classed as inactive in assay [1], in assay [9] and in assay [2].
As to `Nc1nc(OC(c2ccc(-c3cccc(F)c3)cc2)C(F)(F)F)cc(-c2ccc(C[C@H](N)C(=O)O)cc2)n1` (stereo partly drawn), the outcome in assay [1], in assay [3] and in [4] was inactive.
`C/C(=C\c1csc(C)n1)[C@@H]1C[C@@H]2O[C@]2(C)CCC[C@H](C)[C@H](O)[C@@H](C)C(=O)C(C)(C)[C@@H](O)CC(=O)N1`: the AC50 in [1] was 0.0148 µM (active); in assay [3] it was 0.0118 µM (active). Moreover, the half-maximal inhibitory concentration (IC50) in assay [4] was 3.32 µM (active).
As for `C[C@H](NC(=O)CCC(F)(F)F)C(=O)N[C@@H]1C(=O)N(CCO)c2ncccc2-c2ccccc21`, the outcome in assay [1] and in assay [2] was inactive.
Regarding `C=C1CCC[C@]2(C)C=C3OC(=O)C(C)=C3C[C@@H]12`, the compound was classed as inactive in assay [1], in assay [2] and in [4].
Consider `O=C(Nc1ccnc(NC(=O)C2CC2)c1)c1c(Cl)cccc1Cl`, for which the half-maximal activity concentration (AC50) in assay [1] is 9.34 µM (active); in [2] it was 2.63 µM (active). Moreover, the 50% inhibitory concentration (IC50) in assay [4] is 7.42 µM (active).
Regarding `[2H]C([2H])(Nc1nc(-c2ccccc2C([2H])(C([2H])([2H])[2H])C([2H])([2H])[2H])ncc1C)c1ccc(-n2ccnn2)cc1`, the call in assay [1], in assay [3] and in assay [4] was inactive.
Turning to `C=CC(=O)N1CC(N2CCN(C(=O)CNc3cc(C4(C)CC4)c(Cl)cc3O)CC2)C1`, the compound was classed as inactive in [1], in assay [3] and in assay [4].
On to `Cn1cc(-c2ccc(F)c(C(F)(F)F)c2)nc1C1CCN(c2ncnc3[nH]ncc23)CC1`, for which the call in [1], in [3] and in assay [4] was inactive.
With `Cc1cc(OCc2nnc(SC3CCCC3)n2-c2cccnc2)ccc1-c1ccc(S(C)(=O)=O)cc1`, the concentration at half-maximal activity (AC50) was 8.33 µM (active) in assay [1], 8.33 µM (active) in assay [3] and 2.09 µM (active) in assay [2]. The compound was classed as inactive in assay [4]. The fold change was 0.88 (inactive) in [6] (setting [11]) and 0.499 in assay [6] (setting [12]). For the same compound, the cell count in assay [6] (setting [13]) was 1100; in [6] (setting [14]), 1250. Moreover, the z-score in [7] (setting [15]) is 0.698 (inactive); in assay [7] (setting [16]), -0.0239.
Turning to `CC(C)(O)CNc1ncc(-c2ccnc(Nc3ccncc3)n2)c(CC2CC2)n1`, the AC50 in [1] and in assay [2] was 16.6 µM (active) each time. Besides, the concentration for half-maximal inhibition (IC50) in assay [4] is 23.5 µM (active).
As for `Cc1c(O)cccc1C(=O)NC(CSc1ccccc1)C(O)CN1CC2CCCCC2CC1C(=O)NC(C)(C)C` (stereo not drawn), the AC50 in assay [1] and in assay [3] was 20.9 µM (active) each time. Also, the concentration for half-maximal inhibition (IC50) in [4] was 18.6 µM (active). Besides, the values for the fold change in assay [6] (setting [11]) and in assay [6] (setting [12]) were 1.31 (inactive) and 0.935, respectively. Also, the figures for the cell count in assay [6] (setting [13]) and in assay [6] (setting [14]) were 2190 and 1680, respectively. The z-score in assay [10] is -1.88 (inactive).
